Test results from PubChem BioAssay (NCATS).
Several values for one entry are separate records, joined by “and”; a condition that tells them apart may be missing. Equal values may be shown once. Unmarked numbers belong to inactive results. The call rests on the fitted dose curve; in most records, active means well fitted activation curve with a large enough effect; inconclusive means small, poorly fitted or top-dose-only effect; inactive means flat fitted curve, though single readings scatter.

biological target: Peroxisome proliferator-activated receptor alpha (Homo sapiens) (UniProt Q07869); assay: qHTS assay for small molecule agonists of the peroxisome proliferator-activated receptor alpha (PPARalpha) signaling pathway (AID 651778); details: PathHunter PPARalpha complementation, chemiluminescence, 6 h; stronger effect = higher value; further: % of control where 0% means no effect
Description: National Center for Advancing Translational Sciences [NCATS]
NIH Chemical Genomics Center [NCGC]
U.S. Environmental Protection Agency [EPA]
National Institutes of Environmental Health Sciences [NIEHS]
National Toxicology Program [NTP]
The Peroxisome proliferator-activated receptors (PPARs) are lipid-activated transcription factors of the nuclear receptor superfamily with three distinct subtypes (alpha, garmma and beta/delta). All these subtypes heterodimerize with retinoid X receptor and have different physiological functions. PPARalpha is highly expressed in tissues with high rates of mitochondrial fatty acid oxidation, such as liver, heart, muscle, kidney and cells of the arterial wall. PPARalpha is a major regulator of lipid metabolism and energy homeostasis.
A cell based assay was used to identify activators of PPARalpha. The assay detects binding of a ligand to PPARalpha leading to its activation, translocation and complementation thus forming a functional enzyme capable of hydrolyzing the substrate molecule and generating chemiluminescent signal.
2,000 cells in 6 uL/well were dispensed into white wall/solid bottom 1536-well plates using a Multidrop Combi (Thermo Scientific) dispenser. After incubation 37 C and 5% CO2 overnight, 23 nL compound or DMSO only were transferred by a pin tool. The plates were incubated for 6 hr at 37 C and 5% CO2. 3 ul PathHunter detection reagent (Discoverx) was then added to each well and following 60 min incubation at room temperature, chemiluminescence was quantified on a ViewLux CCD-based plate reader.

Chain of Peroxisome proliferator-activated receptor alpha (Homo sapiens) (Q07869 whole entry, looked up): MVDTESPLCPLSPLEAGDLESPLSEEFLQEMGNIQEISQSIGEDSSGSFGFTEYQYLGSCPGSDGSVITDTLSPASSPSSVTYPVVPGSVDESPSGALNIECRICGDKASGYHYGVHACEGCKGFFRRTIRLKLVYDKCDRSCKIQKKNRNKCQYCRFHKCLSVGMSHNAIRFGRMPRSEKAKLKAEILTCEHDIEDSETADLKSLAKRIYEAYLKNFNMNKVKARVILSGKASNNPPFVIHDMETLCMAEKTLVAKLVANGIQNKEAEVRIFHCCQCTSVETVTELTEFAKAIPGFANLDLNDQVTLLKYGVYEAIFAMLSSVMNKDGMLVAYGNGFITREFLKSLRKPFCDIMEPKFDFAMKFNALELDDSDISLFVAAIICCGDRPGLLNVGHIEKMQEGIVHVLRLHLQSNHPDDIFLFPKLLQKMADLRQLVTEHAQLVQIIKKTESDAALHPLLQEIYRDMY

Row | SMILES | max response
1 | CCN(CC)c1ccccc1 | -1.88%
2 | C=CCOC(C)=O | 7.33%
3 | C=CCc1ccc(OC)cc1 | 0.294%
4 | COc1ccc(C=O)cc1OC | 0.927% and -2.24%
5 | CC(C)Nc1nc(Cl)nc(NC(C)C)n1 | -0.58%
6 | CCCSC(=O)Cl | -0.0229%
7 | N#CCCCl | -3.2% and -4.12%
8 | Clc1nc(Cl)nc(Nc2ccccc2Cl)n1 | 1.31% and 8.11%
9 | CCC[CH2][Sn]([Cl])([Cl])[Cl] | 0.179% and -1.51%
10 | Clc1nc(Cl)nc(Cl)n1 | -5.93% and -1.12%
11 | CN=C=S | -2.7% and -1.5%
12 | COP(N)(=O)SC (stereo not given) | -4.83% and -1.06%
13 | C=CC(=C)C | 4.78%
14 | NC(=S)Nc1ccccc1 | -6.31% and -5.47% and -0.622%
15 | C[C@H]1CCCC(=O)CCC/C=C/c2cc(O)cc(O)c2C(=O)O1 | -0.403% and -3.88% and -0.278%
16 | C=C(C)C#N | -3.42% and 0.836%
17 | Nc1c(Cl)c(Cl)nc(C(=O)O)c1Cl | 0.0872% and -2.27% and -1.09%
18 | CC(C)OC(=O)Nc1cccc(Cl)c1 | -1.91%
19 | O=[N+]([O-])c1ccc(Cl)c(Cl)c1 | -3.39%
20 | Brc1ccc(Oc2cc(Br)c(Br)cc2Br)c(Br)c1 | 8.87% and 4.12% and 3.75%

Row | SMILES | max response
21 | O=C=NC1CCCCC1 | 0.341% and -3.39%
22 | CC(C)N1C(=O)c2ccccc2NS1(=O)=O | -0.187%
23 | CC(C)(C)OO | -2.75% and -4.99%
24 | CCCOC(=O)c1ccccc1C(=O)OCCC | -3.23% and -0.333%
25 | Clc1ccc2ccccc2c1 | 0.9%
26 | ClC1=C(Cl)C2(Cl)C3C4CC(C5OC45)C3C1(Cl)C2(Cl)Cl (stereo not given) | 9.76%
27 | Cc1ccc2ccccc2c1 | -0.593%
28 | O=C(Cl)C(Cl)(Cl)Cl | -1.02%
29 | C=CCc1ccc2c(c1)OCO2 | -3.48%
30 | OCC(Br)CBr (stereo not given) | -5.97%
31 | COC(=O)NC(=S)Nc1ccccc1NC(=S)NC(=O)OC | -4.83% and -0.925%
32 | CC(C)(C)OOC(C)(C)C | 0.694%
33 | CNC(=O)CSP(=S)(OC)OC | -2.63% and -0.399%
34 | COc1ccc(N)cc1 | -0.77% and -1.08%
35 | COc1nc(NC(C)C)nc(NC(C)C)n1 | -3.74%
36 | CCc1cccc(CC)c1N(COC)C(=O)CCl | -2.24% and -0.952%
37 | CCOc1ccc(N)cc1 | 3.04%
38 | C=CC(C)=O | -1.26%
39 | COP(=S)(OC)Oc1ccc([N+](=O)[O-])cc1 | -2.98% and -2.34%
40 | ClC(Cl)=C(Cl)Cl | -0.144% and -2.45%
